Experimental data taken from the supplement of paper PMC4840960.

tested on: E18 rat cortical neuron-glia co-culture; assay: myelination (MBP fiber length per Olig2+ nucleus), % of 1 µM DAPT response (DMSO = 0) (% of DAPT); higher = more myelination, active = 50 or more; details: 1 µM; treatment time: 8 days (DIV5-DIV13)
Method in brief: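 Rat cortical co-cultures from E18 tissue were dissociated with papain and plated at 20,000 cells/well on 96-well plates coated with poly-d-lysine/laminin. From DIV5 to DIV13, library compounds were added at 1 or 5 µM in myelination medium. After fixation in 4 % paraformaldehyde, cultures were immunostained for MBP and Olig2 and counterstained with DAPI, and four 10X fields were analysed in each of duplicate wells. The myelination value is the length of continuous straight MBP fibers per Olig2+ nucleus, normalised so that 0.1 % DMSO is 0 and a 1 µM positive control is 100.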

myelination, inactive:
CCN(Cc1ccncc1)C(=O)C(CO)c1ccccc1 (centres undefined) [Tropicamide] -22.3, Cc1cc(NS(=O)(=O)c2ccc(N)cc2)no1 [Sulfamethoxazole] -3.29, CC1=C(/C=C/C(C)=C/C=C/C(C)=C/C(=O)O)C(C)(C)CCC1 [Retinoic Acid] -3.28, Nc1nc2ccc(OC(F)(F)F)cc2s1 [Riluzole] -26.1, CCc1ccc(CCOc2ccc(CC3SC(=O)NC3=O)cc2)nc1 (centres undefined) [Pioglitazone] -2.52

same assay, conditions: 5 µM; treatment time: 8 days (DIV5-DIV13)

myelination, inactive:
NS(=O)(=O)c1cc2c(cc1C(F)(F)F)NCNS2(=O)=O [Hydroflumethiazide] -13.7, CN1CCc2cc(Cl)c(O)cc2C(c2ccccc2)C1 (centres undefined) -9.82, OC(CCN1CCCCC1)(c1ccccc1)C1CCCCC1 (centres undefined) [Trihexyphenidyl] -15.2, COc1ccc2[nH]c([S@@+]([O-])Cc3ncc(C)c(OC)c3C)nc2c1 [Esomeprazole] 4.81, COc1ccc(OC)c(C(O)CNC(=O)CN)c1 (centres undefined) [Midodrine] -8.37, CCCN[C@H]1CCc2nc(N)sc2C1 [Pramipexole] -14.4, Nc1nc2c(ncn2COCCO)c(=O)[nH]1 [Acyclovir] 29.3, CCCCC[C@H](O)/C=C/[C@H]1[C@H](O)CC(=O)[C@@H]1CCCCCCC(=O)O [Alprostadil] -7.47, CC(C)c1ccc2oc3nc(N)c(C(=O)O)cc3c(=O)c2c1 [Amlexanox] 0.757, CN(C)[C@@H]1C(O)=C(C(N)=O)C(=O)[C@@]2(O)C(O)=C3C(=O)c4c(O)cccc4[C@@](C)(O)[C@H]3[C@H](O)[C@@H]12 [Oxytetracycline] -10.5, CC(=O)[C@H]1CC[C@H]2[C@@H]3CCC4=CC(=O)CC[C@]4(C)[C@H]3CC[C@]12C [Progesterone] -38.4, CCN(CC)CCNC(=O)c1ccc(N)cc1 [Procainamide] 4.78, COC(=O)[C@H](c1ccccc1Cl)N1CCc2sccc2C1 [Clopidogrel] -2.98, CC(C)[C@H]1CC[C@H](C(=O)N[C@H](Cc2ccccc2)C(=O)O)CC1 [Nateglinide] -10.9, CC(=O)NCCCCCCNC(C)=O [Hexamethylene bisacetamide] -2.54, C=CC1=C(C(=O)O)N2C(=O)[C@@H](NC(=O)/C(=N\OCC(=O)O)c3csc(N)n3)[C@H]2SC1 [Cefixime] 28.9, CN(C)CCCSc1ccccc1NC(=O)/C=C/c1ccccc1 [Cinanserin] 9.08, CNS(=O)(=O)Cc1ccc2[nH]cc(CCN(C)C)c2c1 [Sumatriptan] -5.9, CCN(CC)C(=O)C1(c2ccccc2)CC1CN (centres undefined) [Milnacipran] -7.54, CC(C[N+](C)(C)C)OC(N)=O (centres undefined) [Bethanechol] -14.6, CS(=O)(=O)OCCCCOS(C)(=O)=O [Busulfan] 46.7, COc1cc(C)c(Cc2cnc(N)nc2N)cc1OC [Ormetoprim] -40, CCOC(=O)N1CCC(=C2c3ccc(Cl)cc3CCc3cccnc32)CC1 [Loratadine] -5.18, C[C@@H]1C[C@H]2[C@@H]3C[C@H](F)C4=CC(=O)C(Cl)=C[C@]4(C)[C@@]3(F)[C@@H](O)C[C@]2(C)[C@@]1(O)C(=O)CO [Halometasone hydrate] -30.1, CN1C(C(=O)Nc2ccccn2)=C(O)c2ccccc2S1(=O)=O [Piroxicam] -8.56, CN(C)CCCN1c2ccccc2Sc2ccc(Cl)cc21 [Chlorpromazine] -2.13, O=C(CCCN1CC=C(n2c(=O)[nH]c3ccccc32)CC1)c1ccc(F)cc1 [Droperidol] -16.6, CC[C@H]1OC(=O)[C@H](C)[C@@H](O[C@H]2C[C@@](C)(OC)[C@@H](O)[C@H](C)O2)[C@H](C)[C@@H](O[C@@H]2O[C@H](C)C[C@H](N(C)C)[C@H]2O)[C@](C)(O)C[C@@H](C)CN(C)[C@H](C)[C@@H](O)[C@]1(C)O [Azithromycin] -11.8, CN1CCC(=C2c3ccccc3C=Cc3ccccc32)CC1 [Cyproheptadine] -1.4
